Usually AC50 stands for the midpoint of the concentration-response curve, whichever way the signal moves.

Screen size: about 16,000 compounds; about 5,700 (36%) were called active. Roughly 24% stayed inconclusive and do not appear here. The list shows a part of the results. Values without a mark were called inactive. Calls come from the whole dose curve; as a rule, active = well fitted curve in the direction sought with a large enough effect; inconclusive = small, poorly fitted or top-dose-only effect, or effect the other way; inactive = no such curve, though single readings can be large or run the other way.
% is set by controls: 0 for no effect and ±100 for the full control effect.

In the test the target is Cytochrome P450 1A2 (Homo sapiens) (UniProt P05177). Nature of the test: Cytochrome panel assay with activity outcomes. Conditions: recombinant CYP, pro-luciferin dealkylation, luminescence, p450-cyp1a2; series mostly up to 57.1 µM.
Sequence of Cytochrome P450 1A2 (Homo sapiens) (P05177 whole entry, looked up): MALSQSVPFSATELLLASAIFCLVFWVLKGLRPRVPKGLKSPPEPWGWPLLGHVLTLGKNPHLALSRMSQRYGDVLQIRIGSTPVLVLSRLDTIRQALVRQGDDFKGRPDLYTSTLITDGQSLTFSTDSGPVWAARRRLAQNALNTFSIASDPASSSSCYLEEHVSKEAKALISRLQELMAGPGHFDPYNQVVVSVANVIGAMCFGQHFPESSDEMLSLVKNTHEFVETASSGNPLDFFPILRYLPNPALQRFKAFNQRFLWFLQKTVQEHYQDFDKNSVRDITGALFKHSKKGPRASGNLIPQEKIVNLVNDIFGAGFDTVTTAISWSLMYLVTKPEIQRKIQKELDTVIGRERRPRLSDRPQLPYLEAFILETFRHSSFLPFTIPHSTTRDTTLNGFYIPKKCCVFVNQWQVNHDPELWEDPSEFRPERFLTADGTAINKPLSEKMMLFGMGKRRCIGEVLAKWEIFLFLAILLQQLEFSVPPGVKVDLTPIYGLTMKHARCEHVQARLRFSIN
As to `NC[C@H](O)c1ccc(O)cc1`, the AC50 entry is “inactive”.
With `C=C[C@]12CN(C)[C@H]3C1[C@@]1(C(=O)Nc4ccccc41)[C@H]1C[C@H]2[C@H]3CO1`, the AC50 entry is “inactive”.
Still for that read-out and setting: in the case of `C1CCc2nnnn2CC1` it was “inactive”; in that of `CCC(=O)O[C@H]1CC[C@H]2[C@@H]3CCC4=CC(=O)CC[C@]4(C)[C@H]3CC[C@]12C`, “inactive”.
Consider `C[C@H]1CC[C@]2(OC1)O[C@@H]1C[C@@H]3[C@@H]4CC[C@H]5C[C@@H](O)CC[C@]5(C)[C@@H]4CC(=O)[C@@]3(C)[C@H]1[C@@H]2C`, for which the AC50 entry is “inactive”.
Take `COc1ccc(C2SCC(=O)Nc3c2c(C)nn3C2CCOC(C)(C)C2)cc1` (centres undefined): the AC50 entry is “inactive”.
Turning to `CC(C)(C)c1cc(C=C(C#N)C#N)cc(C(C)(C)C)c1O`, the AC50 was 10 µM (active).
Regarding `O=C1C=C2C=C[C@H]3C[C@@]2(O1)[C@H]1CCCCN31`, the AC50 entry is “inactive”.
On to `Nc1nc(N)c2nc(CNc3ccc(C(=O)N[C@H](CCC(=O)O)C(=O)O)cc3)cnc2n1`, for which the AC50 entry was “inactive”.
In the case of `C[N+](C)(C)CC#CCN1CCCC1=O`, the AC50 entry was “inactive”.
On to `COc1ccc(C(=O)NC2CC3CCCC(C2)N3CC(C)C)cc1OC` (centres undefined), for which the AC50 entry is “inactive”.
Turning to `C/C(=N\OC(=O)NC(C)C)c1sc(-c2ccc(Cl)cc2)nc1C`, the AC50 is 1.12 µM (active).
With `CCCCC/C=C\C/C=C\C/C=C\C/C=C\CCCC(=O)NCC(=O)O`, the AC50 result is “inactive”.
For the compound `CS(=N)(=O)CC[C@H](N)P(=O)(O)O` (some centres undefined), the activity, negative = inhibition is -13.9% [at 11.4 µM].
Take `CN(C)CCCc1c[nH]c2ccccc12`: the activity, negative = inhibition was -12.5% [at 11.4 µM].
Consider `C[C@H]1CN(C2CCC(C#N)(c3ccc(F)cc3)CC2)CC[C@@]1(C(=O)O)c1ccccc1` (some centres undefined), for which the AC50 entry is “inactive”.
Still for that read-out and setting: the same measure for `Cc1o[nH]c(=O)c1C[C@@H](N)C(=O)O`: “inactive”; for `c1ccc(CN2CCC3(CCNCC3)CC2)cc1`: “inactive”.
On to `CCCCc1ccc(C(=O)O)nc1`, for which the activity, negative = inhibition is -5.09% [at 25.6 µM].
Regarding `COc1ccc2c(c1OC)C(=O)O[C@H]2[C@H]1c2cc3c(cc2CCN1C)OCO3`, the AC50 result is “inactive”.
In the case of `CCN(CC)C(=O)N[C@@H]1C[C@H]2c3cccc4[nH]cc(c34)C[C@@H]2N(C)C1`, the AC50 entry is “inactive”.
For the compound `CC(=O)O[C@H]1C[C@@H](O[C@@H]2[C@H](C)O[C@H](O[C@@H]3[C@H](C)O[C@H](O[C@@H]4CC[C@@]5(C)[C@@H](CC[C@]6(C)[C@]5(C)C[C@H](O)[C@]5(C)[C@@H](C7=CC(=O)OC7)CC[C@@]56O)C4)C[C@@H]3O)C[C@@H]2O)O[C@@H](C)[C@H]1O[C@H]1O[C@@H](CO)[C@@H](O)[C@@H](O)[C@@H]1O`, the AC50 entry was “inactive”.
For the compound `CC(C)C[C@H]1C(=O)N2CCC[C@@H]2[C@]2(O)O[C@](NC(=O)[C@H]3C=C4c5cccc6[nH]c(Br)c(c56)C[C@H]4N(C)C3)(C(C)C)C(=O)N12`, the AC50 entry is “inactive”.
As for `O=C(O)[C@@H](Br)[C@H](Br)C(=O)O`, the activity, negative = inhibition is 5.86% [at 11.4 µM].

(Values after PubChem BioAssay AID1851 (National Center for Advancing Translational Sciences (NCATS), 2009).)
